# Source: PubChem (National Center for Advancing Translational Sciences (NCATS))
# Hits are enriched below; roughly 1.1% of the tested compounds scored in any of these assays.
# PTAP TSG101 blk – blocks PTAP/TSG101 interaction to inhibit HIV-1 budding. Q99816. Potency, µM (series often up to 115 µM), hits mostly inhibitors. 340,000 tested, under 10 active. Fluorescence polarization, FITC-PTAP peptide / Tsg101 binding. AID 493005; active = well fitted inhibition curve with a large enough effect in the main read-out, with a control signal flat, not every such curve was filed as active; inconclusive = small, poorly fitted or top-dose-only effect, or effect the other way, or a change in a side signal; inactive = no such curve, though single readings can be large or run the other way
# Target sequence (Q99816 whole entry, looked up): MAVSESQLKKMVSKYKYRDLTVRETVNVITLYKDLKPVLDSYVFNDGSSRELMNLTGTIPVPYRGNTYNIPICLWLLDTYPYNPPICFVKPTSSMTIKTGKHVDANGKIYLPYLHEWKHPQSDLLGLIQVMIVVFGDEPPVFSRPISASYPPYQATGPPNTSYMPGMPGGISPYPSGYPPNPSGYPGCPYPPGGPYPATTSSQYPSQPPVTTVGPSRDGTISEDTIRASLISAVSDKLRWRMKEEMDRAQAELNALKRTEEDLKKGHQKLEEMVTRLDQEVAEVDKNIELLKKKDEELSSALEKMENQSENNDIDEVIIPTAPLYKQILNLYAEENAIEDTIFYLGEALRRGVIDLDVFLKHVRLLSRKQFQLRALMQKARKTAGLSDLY
#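 Steps: Tsg101 binding domain dispensed (10 uM final), compounds pinned in DMSO, FITC-labeled PTAP-motif peptide added (50 nM final); after 20 min binding at room temperature, polarization measured.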
# ALOX12 inh – blocks human arachidonate 12S-lipoxygenase. P18054. purified 12hLO, xylenol orange hydroperoxide absorbance. Potency, µM (doses to about 108 µM), hits mostly inhibitors. hit rate 1.1% among 580,000. AID 1671190
#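 Hydroperoxide product was detected by ferrous iron/xylenol orange as the 573 to 405 nm absorbance ratio. Arachidonic acid at 40 uM (final) was turned over for 30 min at room temperature by 150 nM human 12hLO, pH 7.0 Hepes buffer, after 15 min compound preincubation.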
# Eya2 phos inh – inhibitors of human Eya2 phosphatase activity | Potency, µM (titrated, usually from 76.9 µM), actives largely listed as inhibitors | hit rate 0.006% among 330,000 | O00167 | recombinant Eya2, OMFP fluorescence dephosphorylation (OMFP is methylfluorescein phosphate)
#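 Eya2 (0.2 uM) preincubated 10 min at ambient with compound, then OMFP substrate added at 50 uM; 10 min reaction in 50 mM HEPES pH 7.5, 50 mM NaCl, 5 uM MgCl2, 0.05% BSA, 1 mM DTT. Fluorescence read at Ex 485/Em 525 nm.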
# USP2a block – blocks human ubiquitin-specific protease USP2a; O75604; USP2 core, Ub-CHOP2 coupled fluorogenic reporter, 485/531; Potency, µM (series often up to 38.3 µM), usual class: inhibitors; hit rate 0.01% among 330,000
#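 Cell-free coupled assay: 10nM USP2 core preincubated 30min RT with compound in Tris-HCl pH 8.0/CaCl2/CHAPS buffer, then 25nM Ub-CHOP2 and 25nM reporter substrate; fluorescence (Ex 485/Em 531) read after 60min RT, normalized to NEM inhibition, concentration-response curves fitted.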
# Hits are given with their value; – = inactive; ? = inconclusive; · = no result shown; ! = not confirmed by another sample; [ ] = another dose, or the depositor's remark. Unless noted, calls come from the whole dose curve; as a rule, active = well fitted curve in the direction sought with a large enough effect; inconclusive = small, poorly fitted or top-dose-only effect, or another doubt; inactive = no such curve, though single readings can be large; an effect the other way counts as inactive or inconclusive.
SMILES,PTAP TSG101 blk,ALOX12 inh,Eya2 phos inh,USP2a block
COc1cccc(/C=N/NC(N)=S)c1OCc1ccccc1Cl,–,28.2µM,–,–
Cc1ccc2nc(C)c(C(=O)NCCCOCC(C)C)cc2c1,·,–,·,·
COCCCNC(=O)c1ccc(CSCc2ccc(C)cc2)o1,–,–,–,–
COc1ccc(-c2csc(N3CCN(C(=O)c4ccco4)CC3)n2)cc1,–,–,–,11.2µM
Cc1cccc2c(C(=O)O)cc(-c3ccco3)nc12,·,8.91µM,·,·
Cc1ccc(-c2nc3ccccc3n2CCNC(=O)NCC(C)C)cc1,·,–,·,·
CC1(C)CC(=O)C2=C(C1)Nc1ccccc1NC2c1cccc(F)c1 (stereo unspecified),–,11µM,–,–
Cc1ccc(CNC(=O)c2ccc(CSCc3ccc(C)cc3)o2)cc1,·,11.2µM!,·,·
CC(C)COc1ccc(C(=O)OCC[N+]2(C)CCOCC2)cc1,·,5.62µM,·,·
Cc1c(CN2CCC(O)(c3ccccc3)[C@H](N3CCCC3)C2)cnn1C (stereo partly specified),·,–,·,·
CCN(CC)C(=O)c1sc2nc(-c3cccs3)cc(-c3cccs3)c2c1N,?,39.8µM,–,–
NC(=S)N/N=C1\CC(c2ccc3c(c2)OCCCO3)Oc2ccc(F)cc21 (stereo unspecified),–,6.31µM,–,–
O=C(/C=C/c1ccccc1)NC(=S)NNC(=O)c1ccccc1,·,6.31µM,·,·
Cc1[nH]c(=S)sc1Cc1ccc(F)cc1,–,?,–,–
COC(=O)[C@@H]1Cc2c([nH]c3ccccc23)[C@H]2C[C@H](NCCN3CCOCC3)C[C@@H](c3ccc(F)cc3)N21,·,–,·,·
CCN(CC)CCn1c2ccccc2c(=O)c2c(O)ccc(O)c21,–,25.1µM,·,·
CC(=NNC(=S)N1CCC1)c1ccccn1,–,50µM,·,·
Cc1cc(-c2nc(C3CCOCC3)nn2Cc2ccccc2C)c(C)o1,·,–,·,·
N#Cc1ccc(NCCc2coc(-c3ccccc3)n2)nc1,·,–,·,·
COc1cccc(Nc2cc3[nH]ccc3c(C(=O)NCc3c(C)cc(C)[nH]c3=O)n2)c1,·,–,·,·
COc1cccc(CC(=O)N2CCC3(CC2)NC(=O)N(c2ccccc2)N3)c1,·,3.2µM,·,·
Cc1cccc(OCC(=O)N2CCC3(CC2)NC(=O)N(c2ccc(F)cc2)N3)c1,·,4.47µM,·,·
CCOC(=O)Cc1cc(=O)n(-c2nc3ccccc3s2)[nH]1,–,7.94µM,–,–
Cc1sc2ncnc(Sc3ccccc3C(=O)Nc3ccc(Br)cc3)c2c1C,–,10µM,–,–
COc1cccc(-c2nc(-c3c[nH]c(C(=O)N4CCCC4)c3)cs2)c1,·,–,·,·
SMILES,PTAP TSG101 blk,ALOX12 inh,Eya2 phos inh,USP2a block
CCC(C)NC(=O)CSc1nnc(-c2ccncc2)n1CC(F)(F)F (stereo unspecified),·,–,·,·
Cc1cccc(N=C2NC(=O)/C(=C/C=C/c3ccco3)S2)c1,–,44.7µM,–,?
Cn1cc(C(=O)N2CCN(Cc3ccc4c(c3)OCCO4)CC2)c(-c2ccc3c(c2)OCCCO3)n1,·,–,·,·
O=S(=O)(c1cc(O)ccc1O)c1cccc2c(S(=O)(=O)c3cc(O)ccc3O)cccc12,–,31.6µM,–,–
Cc1csc2nc(COc3ccc(F)cc3F)cc(=O)n12,·,–,·,·
Cc1cc(NC(=O)CSc2nc(NC3CC3)c3ccccc3n2)no1,·,–,·,·
COc1cccc(/C=C2\SC(=S)N(C(Cc3ccccc3)C(=O)O)C2=O)c1 (stereo unspecified),–,44.7µM,–,–
O=C1CCN(S(=O)(=O)c2ccccc2)CCCN(C(=O)CC2CCCC2)CCN1,·,–,·,·
COc1ccc(-c2nnc3ccc(SCC(=O)N4CCN(c5ccccc5)CC4)nn23)cc1,–,31.6µM,·,·
Cc1nc(SCc2ccccc2Cl)c(C#N)c(C)c1C,·,–,·,·
S=C1NC2(CCCCCC2)NN1c1ccccc1,·,1.4µM,·,·
CC(NC(=O)NCc1ccn[nH]1)c1ccc2c(c1)OCCO2 (stereo unspecified),·,–,·,·
CCn1c2ccccc2c2cc(CNCCc3c[nH]c4ccccc34)ccc21,·,39.8µM,·,·
CCn1c2ccccc2c2cc(CNCC3CCNCC3)ccc21,·,–,·,·
C=CCc1ccccc1OCC(O)CN1CCOCC1 (stereo unspecified),–,39.8µM,·,·
Cc1ccc(C(=O)NC(=S)Nc2ccc3c(c2)OCCO3)c(C)c1,–,12.6µM,–,–
O=[S+]([O-])(c1cccnc1)c1nnn2c1nc(N1CCCCC1)c1ccccc12,·,–[6.33 µM],·,·
CC1(Br)C(Sc2ccccc2[N+](=O)[O-])=Nc2ccccc21 (stereo unspecified),·,7.9µM,·,·
